Data taken from PubChem BioAssay (EPA / NIEHS).
Calls of active or inactive are those of the source. Rule for the calls: active = hit-call score of the fitted dose curve at least 0.9, where 1 is the maximum; inactive = score below 0.9.

How the values were obtained:
[1] = read-out: Interleukin-8 (IL8), CXCL8 (gene 3576); test: BSK_CASM3C_IL8: BioMAP Diversity Plus: CASM3C Assay for Interleukin-8 (IL8) Biomarker Activity (AID 2283042); settings: primary human coronary artery smooth muscle cells; actives raise or lower the signal;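 note: IL-8 protein level quantified by ELISA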
[2] = read-out: Human Leukocyte Antigen - DR isotype (HLADR), HLA-DRA (gene 3122); test: BSK_CASM3C_HLADR: BioMAP Diversity Plus: CASM3C Assay for Human Leukocyte Antigen - DR isotype (HLADR) Biomarker Activity (AID 2283043); settings: primary human coronary artery smooth muscle cells; actives raise or lower the signal;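 note: cell-surface HLA-DR protein level quantified by ELISA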
[3] = read-out: Macrophage colony-stimulating factor (MCSF), CSF1 (gene 1435); test: BSK_CASM3C_MCSF: BioMAP Diversity Plus: CASM3C Assay for Macrophage colony-stimulating factor (MCSF) Biomarker Activity (AID 2283044); settings: primary human coronary artery smooth muscle cells; actives raise or lower the signal;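 note: M-CSF protein amount quantified by ELISA after 24 h exposure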
[4] = read-out: Low-density lipoprotein receptor (LDLR), LDLR (gene 3949); test: BSK_CASM3C_LDLR: BioMAP Diversity Plus: CASM3C Assay for Low-density lipoprotein receptor (LDLR) Biomarker Activity (AID 2283045); settings: primary human coronary artery smooth muscle cells; actives raise or lower the signal;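 note: LDLR protein level on the cell surface quantified by ELISA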
[5] = read-out: Monocyte Chemoattractant Protein-1 (MCP1), CCL2 (gene 6347); test: BSK_CASM3C_MCP1: BioMAP Diversity Plus: CASM3C Assay for Monocyte Chemoattractant Protein-1 (MCP1) Biomarker Activity (AID 2283046); settings: primary human coronary artery smooth muscle cells; actives raise or lower the signal;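 note: MCP-1 level quantified by ELISA 24 h after dosing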
[6] = BSK_CASM3C_Proliferation: Cell Proliferation Assessment in the BioMAP Diversity Plus: CASM3C Assay (AID 2283047); settings: primary human coronary artery smooth muscle cells;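 note: sulforhodamine B total protein stain as relative cell number at 560 nm; sub-confluent cells exposed 48 h before staining; fitted both ways against DMSO so gain or loss of cell number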
[7] = read-out: Monokine induced gamma interferon (MIG), CXCL9 (gene 4283); test: BSK_CASM3C_MIG: BioMAP Diversity Plus: CASM3C Assay for Monokine induced gamma interferon (MIG) Biomarker Activity (AID 2283048); settings: primary human coronary artery smooth muscle cells; actives raise or lower the signal;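 note: MIG protein level measured by ELISA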
[8] = read-out: serum amyloid A (SAA), SAA1 (gene 6288); test: BSK_CASM3C_SAA: BioMAP Diversity Plus: CASM3C Assay for serum amyloid A (SAA) Biomarker Activity (AID 2283049); settings: primary human coronary artery smooth muscle cells; actives raise or lower the signal;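 note: SAA protein level quantified by ELISA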
[9] = BSK_CASM3C_SRB: Viability Assessment in the BioMAP Diversity Plus: CASM3C Assay (AID 2283050); settings: primary human coronary artery smooth muscle cells;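 note: total protein by SRB staining as cytotoxicity measure in parallel cultures; cells exposed to compound for 24 h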
[10] = read-out: Thrombomodulin, THBD (gene 7056); test: BSK_CASM3C_Thrombomodulin: BioMAP Diversity Plus: CASM3C Assay for Thrombomodulin Biomarker Activity (AID 2283051); settings: primary human coronary artery smooth muscle cells; actives raise or lower the signal;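 note: thrombomodulin protein level measured by ELISA 24 h after dosing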
[11] = read-out: Tissue Factor, F3 (gene 2152); test: BSK_CASM3C_TissueFactor: BioMAP Diversity Plus: CASM3C Assay for Tissue Factor Biomarker Activity (AID 2283052); settings: primary human coronary artery smooth muscle cells; actives raise or lower the signal;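 note: cell surface tissue factor protein level read by ELISA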
[12] = read-out: Interferon-gamma inducible Protein 10 (IP10), CXCL10 (gene 3627); test: BSK_hDFCGF_IP10: BioMAP Diversity Plus: hDFCGF Assay for Interferon-gamma inducible Protein 10 (IP10) Biomarker Activity (AID 2283053); settings: primary human foreskin fibroblasts; actives raise or lower the signal
Procedure, shortened: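 Cells: human dermal foreskin fibroblasts. Exposure: 24 h post-dosing. Detection: IP-10 ELISA, with values expressed against DMSO controls and fitted in both directions.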

[13] = read-out: Urokinase-type plasminogen activator receptor (uPAR), PLAUR (gene 5329); test: BSK_CASM3C_uPAR: BioMAP Diversity Plus: CASM3C Assay for Urokinase-type plasminogen activator receptor (uPAR) Biomarker Activity (AID 2283054); settings: primary human coronary artery smooth muscle cells; actives raise or lower the signal;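 note: cell-surface uPAR protein level quantified by ELISA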
[14] = read-out: Vascular cell adhesion molecule 1 (VCAM1), VCAM1 (gene 7412); test: BSK_CASM3C_VCAM1: BioMAP Diversity Plus: CASM3C Assay for Vascular cell adhesion molecule 1 (VCAM1) Biomarker Activity (AID 2283055); settings: primary human coronary artery smooth muscle cells; actives raise or lower the signal;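 note: VCAM-1 protein level quantified by ELISA on the cells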
[15] = read-out: Collagen III, COL3A1 (gene 1281); test: BSK_hDFCGF_CollagenIII: BioMAP Diversity Plus: hDFCGF Assay for Collagen III Biomarker Activity (AID 2283056); settings: primary human foreskin fibroblasts; actives raise or lower the signal
Procedure, shortened: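 ELISA readout of Collagen III in human dermal (foreskin) fibroblasts, taken 24 h post-treatment. Gain or loss relative to DMSO vehicle fitted in both directions.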

[16] = read-out: Epidermal growth factor receptor (EGFR), EGFR (gene 1956); test: BSK_hDFCGF_EGFR: BioMAP Diversity Plus: hDFCGF Assay for Epidermal growth factor receptor (EGFR) Biomarker Activity (AID 2283057); settings: primary human foreskin fibroblasts; actives raise or lower the signal
Procedure, shortened: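 Dosing human primary skin fibroblasts, then measuring surface EGFR by ELISA at 24 h, gives the endpoint; gains and losses relative to DMSO were fitted in both directions.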

[17] = read-out: Interleukin-8 (IL8), CXCL8 (gene 3576); test: BSK_hDFCGF_IL8: BioMAP Diversity Plus: hDFCGF Assay for Interleukin-8 (IL8) Biomarker Activity (AID 2283058); settings: primary human foreskin fibroblasts; actives raise or lower the signal
Procedure, shortened: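 IL-8 levels read by ELISA at 24 hours after dosing human skin fibroblast cultures. Parallel SRB staining assessed overt cytotoxicity, and gain or loss of signal was fitted against DMSO control.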

[18] = BSK_hDFCGF_Proliferation: Cell Proliferation Assessment in the BioMAP Diversity Plus: hDFCGF Assay (AID 2283059); settings: primary human foreskin fibroblasts;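 note: curves fitted for both rise and fall of signal versus DMSO baseline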
Procedure, shortened: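 Steps: dose primary human dermal fibroblasts (foreskin); […] fix in 10% TCA; stain with 0.1% SRB; read 560 nm; fit gain or loss of signal against DMSO.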

[19] = read-out: Macrophage colony-stimulating factor (MCSF), CSF1 (gene 1435); test: BSK_hDFCGF_MCSF: BioMAP Diversity Plus: hDFCGF Assay for Macrophage colony-stimulating factor (MCSF) Biomarker Activity (AID 2283060); settings: primary human foreskin fibroblasts; actives raise or lower the signal
Procedure, shortened: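 M-CSF levels read by ELISA at 24 h post-dosing in human skin fibroblasts. Parallel cultures stained with SRB assessed cytotoxicity at the same time point; response fitted in both directions against the DMSO baseline.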

[20] = BSK_hDFCGF_SRB: Viability Assessment in the BioMAP Diversity Plus: hDFCGF Assay (AID 2283061); settings: primary human foreskin fibroblasts;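 note: cells exposed to compound for 24 h before the read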
Procedure, shortened: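 Viability was read as total protein: after 10% TCA fixation, wells were stained with 0.1% sulforhodamine B and read at 560 nm. Primary human foreskin fibroblasts were dosed for 24 h, with bidirectional fitting versus DMSO.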

Measured: AC50

CCCCOC(=O)[C@@H](C)Oc1ccc(Oc2ccc(C(F)(F)F)cn2)cc1
inactive: [1] | [2] | [3] | [4] | [5] | [6] | [7] | [8] | [9] | [10] | [11] | [12] | [13] | [14] | [15] | [16] | [17] | [18] | [19] | [20]

CCCOC(=O)c1ccc(C(=O)OCCC)nc1
inactive: [1] | [2] | [3] | [4] | [5] | [6] | [7] | [8] | [9] | [10] | [11] | [12] | [13] | [14] | [15] | [16] | [17] | [18] | [19] | [20]

C=CCOC(Cn1ccnc1)c1ccc(Cl)cc1Cl (stereo not given)
active: [12] 27 µM
inactive: [1] | [2] | [3] | [4] | [5] | [6] | [7] | [8] | [9] | [10] | [11] | [13] | [14] | [15] | [16] | [17] | [18] | [19] | [20]

CCOC(=O)C(C)Oc1ccc(Oc2nc3ccc(Cl)cc3o2)cc1 (stereo not given)
active: [18] 13.2 µM
inactive: [1] | [2] | [3] | [4] | [5] | [6] | [7] | [8] | [9] | [10] | [11] | [12] | [13] | [14] | [15] | [16] | [17] | [19] | [20]

CCCCC(CC)COC(=O)c1ccccc1C(=O)O (stereo not given)
active: [12] 11 µM | [19] 9.84 µM
inactive: [1] | [2] | [3] | [4] | [5] | [6] | [7] | [8] | [9] | [10] | [11] | [13] | [14] | [15] | [16] | [17] | [18] | [20]

CC1(C)C(C=C(Cl)Cl)C1C(=O)OCc1cccc(Oc2ccccc2)c1 (stereo not given)
active: [10] 13.4 µM | [15] 4.2 µM | [16] 8.28 µM | [18] 7.38 µM
inactive: [1] | [2] | [3] | [4] | [5] | [6] | [7] | [8] | [9] | [11] | [12] | [13] | [14] | [17] | [19] | [20]

CCCN(CCC)c1c([N+](=O)[O-])cc(C(F)(F)F)c(N)c1[N+](=O)[O-]
inactive: [1] | [2] | [3] | [4] | [5] | [7] | [8] | [9] | [11] | [13] | [14] | [16] | [17]
active: [6] 28.1 µM | [10] 3.97 µM | [12] 31.3 µM | [15] 31.4 µM | [18] 26.7 µM | [19] 27.9 µM | [20] 33.3 µM

CCCCCOC(=O)COc1cc(N2C(=O)C3=C(CCCC3)C2=O)c(F)cc1Cl
active: [3] 14.4 µM | [6] 12.6 µM | [7] 25.5 µM | [12] 17.9 µM | [14] 5.55 µM | [15] 15.4 µM | [18] 22.7 µM | [19] 20 µM
inactive: [1] | [2] | [4] | [5] | [8] | [9] | [10] | [11] | [13] | [16] | [17] | [20]

S=C([S-])NCCNC(=S)[S-].[Mn+2]
inactive: [1] | [2] | [3] | [4] | [5] | [7] | [8] | [9] | [11] | [13] | [14] | [17] | [20]
active: [6] 29.9 µM | [10] 27.1 µM | [12] 30.7 µM | [15] 29.1 µM | [16] 0.149 µM | [18] 8.5 µM | [19] 25.8 µM

COc1nc(C)nc(NC(=O)NS(=O)(=O)c2ccccc2OCCCl)n1
inactive: [1] | [2] | [3] | [4] | [6] | [7] | [8] | [9] | [10] | [11] | [12] | [13] | [14] | [15] | [16] | [17] | [18] | [19] | [20]
active: [5] 0.441 µM

CC(C)(C)[C@@H](O)[C@@H](Cc1ccc(Cl)cc1)n1cncn1
inactive: [1] | [2] | [3] | [4] | [5] | [6] | [7] | [8] | [9] | [10] | [11] | [12] | [13] | [14] | [15] | [16] | [17] | [18] | [19] | [20]

N[C@@H](Cc1cc(I)c(Oc2ccc(O)c(I)c2)c(I)c1)C(=O)O
inactive: [1] | [2] | [3] | [4] | [5] | [6] | [7] | [8] | [9] | [10] | [11] | [12] | [13] | [14] | [15] | [16] | [17] | [19] | [20]
active: [18] 8.65 µM
